# A selection: hits, their analogues and other compounds. The true share with any hit is near 1.5%.
# Eya2 phos inh – blocks the phosphatase activity of human Eya2 | actives 0.006% (n = 330,000) | O00167 | recombinant Eya2, OMFP fluorescence dephosphorylation (OMFP is methylfluorescein phosphate) | Potency, µM (titrated, usually from 76.9 µM), hits mostly inhibitors
# Target sequence (O00167 whole entry, looked up): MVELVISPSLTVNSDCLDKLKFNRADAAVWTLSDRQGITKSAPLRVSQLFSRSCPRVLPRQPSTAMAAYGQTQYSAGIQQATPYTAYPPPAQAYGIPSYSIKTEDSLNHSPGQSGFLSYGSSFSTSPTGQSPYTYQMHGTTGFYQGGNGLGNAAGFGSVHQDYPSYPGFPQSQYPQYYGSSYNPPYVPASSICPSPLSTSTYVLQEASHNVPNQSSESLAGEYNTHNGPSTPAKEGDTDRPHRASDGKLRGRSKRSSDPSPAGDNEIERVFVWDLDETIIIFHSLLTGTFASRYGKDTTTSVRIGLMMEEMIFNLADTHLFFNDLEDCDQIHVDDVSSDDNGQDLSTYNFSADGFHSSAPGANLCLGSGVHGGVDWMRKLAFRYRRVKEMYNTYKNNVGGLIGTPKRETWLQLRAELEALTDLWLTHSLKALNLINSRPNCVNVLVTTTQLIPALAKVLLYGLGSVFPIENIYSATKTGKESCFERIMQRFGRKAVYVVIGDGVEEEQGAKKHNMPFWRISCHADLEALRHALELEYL
#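 Eya2 protein (added as 0.2 uM solution) was preincubated with compound for 10 min at ambient temperature in 50 mM HEPES pH 7.5, 50 mM NaCl, 5 uM MgCl2, 0.05% BSA, 1 mM DTT. OMFP (added at 50 uM) then reacted 10 min; fluorescence read at 485/525 nm.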
# rTrxR1 inhibitor – blocks rat thioredoxin reductase 1; recombinant rTrxR1, NADPH fluorescence consumption, selenite substrate; actives 1% (n = 390,000); Potency, µM (doses to about 114 µM), hits mostly inhibitors; O89049; note: nearly all actives have a fitted effect of over 65% in size
#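 Rat TrxR1 (90 nM in the dispensed reagent) was pre-reduced with 400 uM NADPH for 5 min at room temperature, then incubated with compound for 15 min. After 400 uM selenite was added, NADPH fluorescence (Ex 340/Em 450 nm) was followed for 8 min.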
# Coupling enz – counter-screen for Giardia aldolase inhibitors: coupling enzyme system; coupling enzyme system counterscreen, AmpLite Red fluorescence; activity change, negative = inhibition, % at 58.2 µM, hits read low; actives 0.67% (n = 290,000); AID 2472; in the data active = activity change below about -30%
#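 First, compound is pin-transferred into glyceraldehyde-3-phosphate coupling-enzyme reagent at 57.5 uM final and held 10 min at RT. Next, substrate, coupling system and AmpLite Red are added. After 20 min RT, fluorescence (525/598 nm) is read.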
# IDH1 R132H inh – blocks human mutant IDH1 R132H enzyme; O75874; IDH1-R132H enzyme, NADPH consumption, diaphorase/resazurin fluorescence; Potency, µM (doses to about 76.6 µM), actives largely listed as inhibitors; actives 0.093% (n = 390,000); note: nearly all actives have a fitted effect of over 65% in size
#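 IDH1-R132H (0.5 ug/mL) preincubated 30 min with compound, then NADPH (0.016 mM) and alpha-KG (2 mM) added; 80 min at RT, pH 7.5. Remaining NADPH coupled via diaphorase/resazurin to fluorescence (540/590 nm); concentration-response curves normalized to no-enzyme control.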
# TrxR1 substrate – is turned over as a substrate by rat TrxR1. O89049. purified TrxR1 substrate turnover, NADPH consumption readout. Potency, µM (top dose mostly 114 µM). actives 0.01% (n = 390,000). AID 588456; note: nearly all actives have a fitted effect of over 50% in size
#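 Rat TrxR1, dispensed at 90 nM, was prereduced with 400 uM NADPH (final) for 5 min at ~22 deg C, then incubated with compound 15 min before 400 uM selenite. A first-read NADPH fluorescence drop versus no-compound background flagged substrates.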
# Hits are given with their value; n = inactive; u = inconclusive; x = no result given; ! = not active in a repeat; [ ] = remark or other dose. Unless noted, calls come from the whole dose curve; as a rule, active = well fitted curve in the direction sought with a large enough effect; inconclusive = small, poorly fitted or top-dose-only effect, or another doubt; inactive = no such curve, though single readings can be large; an effect the other way counts as inactive or inconclusive.
SMILES,Eya2 phos inh,rTrxR1 inhibitor,Coupling enz,IDH1 R132H inh,TrxR1 substrate
Cc1cc(/C=C2\C(=O)NC(=O)N(C)C2=O)c(C)n1-c1ccc2c(c1)OCO2,n,n,n,n,n
O=C1NC(=S)N(c2ccccc2F)C(=O)/C1=C\c1cccs1,n,8.91µM,n,n,n
CCC(C)NC(=O)c1c(N)n(CCCOC)c2nc3ccccc3nc12 (centres undefined),n,n,-34.2,n,n
NCC(=O)c1cccc([N+](=O)[O-])c1,x,n,x,x,n
CC(N)[C@H](O)c1ccc(O)c(O)c1 (some centres undefined),n,17.8µM,x,x,n
CN1C(=O)NC(=O)/C(=C\c2ccc([N+](=O)[O-])o2)C1=O,n,15.8µM,n,n,n
CCOC(=O)c1c(/N=C/C2C(=O)NC(=S)NC2=O)sc2c1CCC2,n,17.8µM,n,n,n
CNCC(N)C(=O)O (centres undefined),x,x,n,x,x
CCN(CC)c1ccc(/C=C2\C(=O)NC(=O)N(Cc3ccco3)C2=O)cc1,n,28.2µM,n,n,n
Cc1cc(SCc2sc(-c3ccc(C(F)(F)F)c(F)c3)nc2C)ccc1OCC(=O)O,x,x,n,x,x
CN1CCN(c2ccc(N)cc2)CC1,n,n,n,n,n
CN1C(=O)C(Cc2cccc3ccccc23)C(=O)N(C)C1=O,n,u,n,n,n
CSc1ncc(/C=C2/C(=O)NC(=O)N(c3ccc(Cl)cc3)C2=O)cn1,n,6.31µM,n,n,n
CNCCc1c[nH]c2ccccc12,n,56.2µM,n,n,n
C[C@H](N)[C@H](O)c1ccc(O)c(O)c1,x,x,-33.7,x,x
COCCNC(=O)c1c(NC(=O)c2ccco2)n(Cc2ccccc2)c2nc3ccccc3nc12,n,n,-33.2,n,n
NCC[C@H](NC(=O)[C@@H](N)CCCN=C(N)N[N+](=O)[O-])C(N)=O,x,x,n,x,x
O=C1NC(=S)NC(=O)C1=Cc1ccc(Br)s1,n,4.47µM,n,n,n
O=C(O)[C@@H]1CSC(c2cccnc2)N1 (some centres undefined),x,x,n,x,x
CSc1ncc(/C=C2/C(=O)NC(=O)N(c3ccc(C)cc3)C2=O)cn1,u,7.94µM,n,n,n
O=C(CCN1CC2CCC(CC2)C1)c1cccs1,x,0.447µM,x,n,n[11.4 µM]
CN1C(=O)[C@]23CC4=CC=C[C@H](O)[C@H]4N2C(=O)[C@@]1(CO)SS3,x,x,n,x,x
CCOC(=O)N1C(C)CN(/[N+]([O-])=N/Oc2ccc([N+](=O)[O-])cc2[N+](=O)[O-])CC1C (centres undefined),x,25.1µM,n,x,n
CC(C)C[C@H](NC(=O)CNC(=O)[C@H](CCC(N)=O)NC(=O)[C@H](Cc1ccc(O)cc1)NC(=O)[C@@H](NC(=O)[C@H](Cc1ccc(O)cc1)NC(=O)CNC(=O)[C@@H](N)CCCN=C(N)N)C(C)C)C(=O)O,x,x,n,x,x
COCCCn1c(N)c(C(=O)NCc2ccco2)c2nc3ccccc3nc21,n,n,-35.0,n,n
SMILES,Eya2 phos inh,rTrxR1 inhibitor,Coupling enz,IDH1 R132H inh,TrxR1 substrate
CC(C)=CCCC1(C)C=Cc2c(O)c3c(c(CC=C(C)C)c2O1)OC12C(CC4CC1C(C)(C)OC2(C/C=C(/C)C(=O)O)C4O)C3=O (centres undefined),x,x,n,x,x
CCOc1ccc(N2C(=O)/C(=C\c3cccs3)C(=O)NC2=S)cc1,n,22.4µM,n,n,n
CC(C)c1cc2c(c(O)c1O)[C@@]1(C(=O)O)CCCC(C)(C)[C@@H]1CC2,x,x,-43.3,x,x
Nc1ccc(CCN2CCN(c3cccc(C(F)(F)F)c3)CC2)cc1,n,n,x,n,n
CCOC(=O)c1cc(C)sc1/N=C/C1C(=O)NC(=S)NC1=O,n,0.708µM,n,n,n
Cn1c(=O)oc(=O)c2ccccc21,x,56.2µM,x,n,n
C=CC[C@@H](CC/C=C/C=C/CC/C=C\[C@@H]1CSC([C@@H]2C[C@@H]2C)=N1)OC,n,50.1µM,x,n,n
CCOc1ccc(N2C(=O)NC(=O)/C(=C/c3cnc(SC)nc3)C2=O)cc1,n,3.98µM,n,n,n
CC(=O)[C@H]1CC[C@H]2C3CC[C@H]4C[C@](C)(O)CC[C@]4(C)C3CC[C@]12C (some centres undefined),x,x,n,x,x
Cc1cccc(N2CCc3c2nc2ccccc2c3N)c1,n,n,-33.9!,n,n
COc1ccccc1NC(=O)c1oc2ccccc2c1NC(=O)c1ccccc1C(F)(F)F,x,n,x,n,n
Nc1ccc2ccc3cccc[n+]3c2c1,u,70.8µM,n,n,n
CON(C)C(=O)Nc1ccc(Br)cc1,x,x,n,x,x
Cc1ccc(N2C(=O)NC(=O)/C(=C\c3cnc(-c4ccccc4)nc3)C2=O)cc1,n,3.55µM,n,n,n
C[C@]12Cc3cn4c(nc3C=C1CCC1C2CC[C@@]2(C)[C@H]1CC[C@@]2(O)C#N)nc1ccccc14 (some centres undefined),n,u,x,x,n
O=C(O)Cn1cc(/C=C2\C(=O)NC(=O)N(Cc3ccco3)C2=O)c2ccccc21,n,31.6µM,n,n,n
O=C(CSc1ccc(-c2ccco2)nn1)Nc1ccccc1,n,20µM,n,n,n
Cc1cc(/C=C2\C(=O)NC(=S)N(C)C2=O)c(C)n1C1CCCCC1,n,u,n,n,n
Cc1ccc(-c2nc3c(=O)n(C)c(=O)nc-3n(C)n2)cc1,x,11.2µM,x,x,12.6µM
N#Cc1c(/N=C/C2C(=O)NC(=S)NC2=O)sc2c1CCCC2,n,22.4µM,n,n,n
CC1CC(C)C(=O)[C@H](C(O)CC2CC(=O)NC(=O)C2)C1 (some centres undefined),x,x,n,x,x
OCCCc1ccc(O)c(O)c1,n,79.4µM,n,n,n
CN1CCN(c2ccc(N)c(N3CCN(C)CC3)c2)CC1,n,n,-39.4,n,n
CCOc1ccc(N2C(=O)/C(=C/c3ccco3)C(=O)NC2=S)cc1,n,u,n,n,n
COc1cc(CC(=O)OCC2=C[C@H]3[C@@H]4C(C)(C)[C@]4(OC(C)=O)[C@H](OC(=O)Cc4ccccc4)[C@@H](C)[C@]3(O)[C@@H]3C=C(C)C(=O)[C@@]3(O)C2)ccc1O,x,x,n,x,x
SMILES,Eya2 phos inh,rTrxR1 inhibitor,Coupling enz,IDH1 R132H inh,TrxR1 substrate
CCOC(=O)c1ncn2c1CN(C)C(=O)c1cc(N=[N+]=[N-])ccc1-2,x,x,n,x,x
O=C1NC(=S)NC(=O)C1=Cc1c(Cl)cccc1Cl,x,n,x,n,n
CN1C(=O)/C(=C\c2ccc(Br)s2)C(=O)NC1=S,n,3.16µM,n,n,n
O=C1C2CCN(CC2)[C@@H]1Cc1ccc2ccccc2c1O,n,n[11.4 µM],-42.8,n,n
CCN1C(=O)C(=Cc2ccc(C)s2)C(=O)N(CC)C1=S,n,14.1µM,n,n,n
CC(=O)c1cccc(NC(=O)c2noc3c2CSc2ccccc2-3)c1,x,u,x,n,n
NC1CCCC[C@H]1N (some centres undefined),x,x,n,x,x
